Test results published in PubChem BioAssay AID651956 (Broad Institute, 2012).
Measured potencies and affinities stand elsewhere. Records with an inconclusive call do not appear. Active and inactive are the calls of the source.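 The calls were made as follows: active = in every test run, a fitted half-maximal concentration for signal decrease at or below twice the highest tested concentration; inconclusive = runs disagree, flat 30 to 70% decrease, or poor fit; inactive = the rest.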

Assay: activation of miR-122 Renilla sensor silencing – cell-based, Huh7 psiCHECK-miR122, Renilla luciferase, cherry-picked, dose response (AID 651956);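 also: Renilla luciferase from a miR-122 sensor reporter so lower signal means miR-122 activation; 0% = median neutral control wells and -100% = median positive control wells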
Settings: Huh7 psiCHECK-miR122 Renilla luciferase reporter, 48 h; series mostly up to 35 µM; activity change, negative = signal decrease: at the top concentration

Row | SMILES | activity change, negative = signal decrease
1 | C[C@H]1CN([C@@H](C)CO)S(=O)(=O)c2ccc(-c3ccccc3F)cc2O[C@@H]1CN(C)Cc1cccnc1 | -53.4% (inactive)
2 | C/C(=N\Nc1cc(N2CCCCC2)nc(C)n1)c1ccc(Br)cc1 | 20.9% (inactive)
3 | CN(C[C@H]1N[C@@H](CO)[C@H]1c1ccc(-c2cccc(F)c2)cc1)C(=O)C1CCC1 | 282% (inactive)
4 | COc1ccc(CC(NC(C)=O)C(=O)N2CCN(C(=O)N(C(C)C)C(C)C)CC2)cc1 (stereo not given) | 13.5% (inactive)
5 | COc1ccc(C(NC(C)=O)c2cc(Cl)c3cccnc3c2O)cc1 (stereo not given) | -26.7% (inactive)
6 | O=C(CC(F)(F)F)N1C[C@@H]2[C@H](c3ccccc31)[C@@H](CO)N2C(=O)C1CCCC1 | -32.5% (inactive)
7 | CCCNC(=O)Nc1ccc2c(c1)C(=O)N(C)[C@@H]1CC[C@H](CC(=O)O)O[C@H]1CO2 | 117% (inactive)
8 | O=C(N[C@H]1CC[C@H](CCn2cc(C3(O)CCCC3)nn2)O[C@H]1CO)c1ccccc1F | -22.4% (inactive)
9 | CNC(=O)C[C@@H]1CC[C@H]2[C@@H](COc3ccc(NC(=O)NC(C)C)cc3C(=O)N2C)O1 | 91.3% [at 30 µM] (inactive)
10 | CSc1cccc(NS(=O)(=O)c2ccccc2)c1 | 535% (inactive)
11 | CNC(=O)C[C@H]1CC[C@H]2[C@H](COc3ccc(NC(=O)c4cccc(F)c4)cc3C(=O)N2C)O1 | 177% (inactive)
12 | CN1C(=O)c2cc(NC(=O)c3cccs3)ccc2OC[C@H]2O[C@H](CC(=O)NCCN3CCCCC3)CC[C@H]21 | -21.6% (inactive)
13 | Cc1cc2n(n1)C(c1cn(-c3ccccc3)nc1C)Nc1c(C)cccc1-2 (stereo not given) | 51.5% (inactive)
14 | CO[C@H]1CN(C)C(=O)c2cc(NC(=O)c3ccccc3F)ccc2OC[C@@H](C)N(C)C[C@@H]1C | -13.2% (inactive)
15 | C[C@H]1CN([C@@H](C)CO)S(=O)(=O)c2ccc(C#CC3CCCCC3)cc2O[C@@H]1CN(C)C | -91.8% (inactive)
16 | CN1C(=O)c2cc(NC(=O)c3cccc(F)c3)ccc2OC[C@@H]2O[C@@H](CC(=O)O)CC[C@H]21 | 28.9% [at 30 µM] (inactive)
17 | CC(C)C(=O)Nc1ccc2c(c1)C(=O)N(C)[C@H]1CC[C@H](CC(=O)O)O[C@H]1CO2 | 115% (inactive)
18 | COCC(=O)N(C)C[C@@H]1[C@@H](c2ccccc2)[C@H](CO)N1C(=O)Cc1ccncc1 | -13.1% [at 30 µM] (inactive)

Row | SMILES | activity change, negative = signal decrease
19 | Cc1cc(C(=O)Nc2ccc3c(c2)C(=O)N(C)[C@@H]2CC[C@@H](CC(=O)N[C@H](C)c4ccccc4)O[C@H]2CO3)no1 | 8.39% (inactive)
20 | CN1C(=O)c2cc(NC(=O)Cc3ccccc3)ccc2OC[C@H]2O[C@@H](CC(=O)NCc3ccc(Cl)cc3)CC[C@@H]21 | 119% (inactive)
21 | CN1C(=O)c2cc(NC(=O)Nc3ccc(Cl)cc3)ccc2OC[C@H]2O[C@H](CC(=O)NCCN3CCCCC3)CC[C@H]21 | -3.5% [at 30 µM] (inactive)
22 | CCN(CC)S(=O)(=O)c1ccc(NC(=O)Nc2cccc(C(F)(F)F)c2)cc1 | 146% (inactive)
23 | O=C(C1CC1)N(CCN(C(=O)C1CC1)c1ccccc1)c1ccccc1 | -22.7% (inactive)
24 | CCNC(=O)C[C@H]1CC[C@@H]2[C@@H](COc3ccc(NC(=O)c4cccc(C(F)(F)F)c4)cc3C(=O)N2C)O1 | 32.7% (inactive)
25 | CN1C(=O)c2cc(NC(=O)Cc3ccccc3)ccc2OC[C@H]2O[C@@H](CC(=O)NC3CCC3)CC[C@@H]21 | 6.97% (inactive)
26 | COC(=O)C[C@@H]1CC[C@@H]2[C@@H](COc3ccc(NC(=O)Nc4cccc(C#N)c4)cc3C(=O)N2C)O1 | 27.5% (inactive)
27 | COC(=O)C[C@@H]1CC[C@@H]2[C@H](COc3ccc(NS(=O)(=O)c4ccc(F)cc4)cc3C(=O)N2C)O1 | 90.1% (inactive)
28 | COc1cc(Cl)cc(/C=N\NC(=O)c2ccc3c(c2)OCO3)c1O | 42.6% (inactive)
29 | CN(C)CCCNC(=O)C[C@H]1CC[C@H]2[C@H](COc3ccc(NC(=O)c4cccc(F)c4)cc3C(=O)N2C)O1 | 55.7% (inactive)
30 | CCNC(=O)C[C@@H]1CC[C@H]2[C@@H](COc3ccc(NC(=O)c4ccc(C(F)(F)F)cc4)cc3C(=O)N2C)O1 | -32.2% (inactive)
31 | COCC(=O)Nc1ccc2c(c1)C(=O)N(C)[C@@H]1CC[C@H](CC(=O)N3CCc4ccccc4C3)O[C@H]1CO2 | -21.2% (inactive)
32 | CCNC(=O)Nc1ccc2c(c1)C(=O)N(C)[C@H]1CC[C@H](CC(=O)NCCOC)O[C@@H]1CO2 | -20.9% (inactive)
33 | COC(=O)C[C@H]1CC[C@@H]2[C@@H](COc3ccc(NC(=O)c4cnccn4)cc3C(=O)N2C)O1 | -5.79% (inactive)
34 | CCCNC(=O)N1C[C@@H]2[C@H](c3ccccc31)[C@@H](CO)N2Cc1cc(F)ccc1F | -0.833% (inactive)
35 | CCOC(=O)C1CCN(C(c2cccnc2)c2c(NC(=O)c3ccco3)sc(C)c2C)CC1 (stereo not given) | -28.7% (inactive)
